Consider four compounds from publication PMC11062922 (Nature Chemical Biology, 2023).

Common to all, as to design: species or system human, MV4-11 + K-562 + COLO205 + SK-N-BE2 + OVCAR-8
The subject of one test is ADCK3. The following applies: read-out: apparent Kd, n = 1.
Another test deals with BMPR2. The following applies: read-out: apparent Kd; compound concentrations: 100 nM and 1000 nM (sheet 'Samples'), CATDS: 0.122163431962668; n = 1.
The test system of a further test is CSNK1A1. The following applies: read-out: apparent Kd; compound concentrations: 100 nM and 1000 nM (sheet 'Samples'), CATDS: 0.24698540566434601; n = 1.
The test system of the next test is CSNK1D. The following applies: read-out: apparent Kd; compound concentrations: 100 nM and 1000 nM (sheet 'Samples'), CATDS: 0.25978966817559301; n = 1.
Another test deals with CSNK1E. The following applies: read-out: apparent Kd; compound concentrations: 100 nM and 1000 nM (sheet 'Samples'), CATDS: 0.174355768455381; n = 1.
The subject of another test is PKN2. The following applies: read-out: apparent Kd; compound concentrations: 100 nM and 1000 nM (sheet 'Samples'), CATDS: 0.12366746425094501; n = 1.
In the next test the test system is DHCR24. Particulars: read-out: apparent Kd; compound concentrations:100 nM and 1000 nM (sheet 'Samples'); n = 1.
Another test deals with T1, DJA1.
T1 construct: gene DNAJA1
Particulars: read-out: apparent Kd; compound concentrations:100 nM and 1000 nM (sheet 'Samples'); n = 1.

In the next test the test system is ERBB3. Particulars: read-out: apparent Kd; compound concentrations:100 nM and 1000 nM (sheet 'Samples'); n = 1.
The subject of another test is PI4KA. The following applies: read-out: apparent Kd; compound concentrations:100 nM and 1000 nM (sheet 'Samples'); n = 1.
Another test has as its system PI4KB. The following applies: read-out: apparent Kd; compound concentrations:100 nM and 1000 nM (sheet 'Samples'); n = 1.
The next test has as its system PIK3C2A. The following applies: read-out: apparent Kd; compound concentrations:100 nM and 1000 nM (sheet 'Samples'); n = 1.
Another test concerns PIK3C2B. Particulars: read-out: apparent Kd; compound concentrations:100 nM and 1000 nM (sheet 'Samples'); n = 1.
The next test deals with PIK3CA. The following applies: read-out: apparent Kd; compound concentrations:100 nM and 1000 nM (sheet 'Samples'); n = 1.
For another test, the system named is PIK3CB. Particulars: read-out: apparent Kd; compound concentrations:100 nM and 1000 nM (sheet 'Samples'); n = 1.
Another test relates to PIK3CD. The following applies: read-out: apparent Kd; compound concentrations:100 nM and 1000 nM (sheet 'Samples'); n = 1.
For another test, the system named is PRKDC. Particulars: read-out: apparent Kd; compound concentrations:100 nM and 1000 nM (sheet 'Samples'); n = 1.
For another test, the system named is CLK1. Particulars: read-out: apparent Kd; compound concentrations:100 nM and 1000 nM (sheet 'Samples'); n = 1.
Another test has as its system CLK2. The following applies: read-out: apparent Kd; compound concentrations:100 nM and 1000 nM (sheet 'Samples'); n = 1.
A further test relates to CLK4. Particulars: read-out: apparent Kd; compound concentrations:100 nM and 1000 nM (sheet 'Samples'); n = 1.
The subject of a further test is FER. The following applies: read-out: apparent Kd; compound concentrations:100 nM and 1000 nM (sheet 'Samples'); n = 1.
The next test deals with IGF1R. Particulars: read-out: apparent Kd; compound concentrations:100 nM and 1000 nM (sheet 'Samples'); n = 1.
The test system of a further test is INSR. The following applies: read-out: apparent Kd; compound concentrations:100 nM and 1000 nM (sheet 'Samples'); n = 1.
Another test relates to PLK1. The following applies: read-out: apparent Kd; compound concentrations:100 nM and 1000 nM (sheet 'Samples'); n = 1.
The next test relates to AKT3. The following applies: read-out: apparent Kd; compound concentrations:100 nM and 1000 nM (sheet 'Samples'); n = 1.
A further test relates to BRAF. The following applies: read-out: apparent Kd; compound concentrations:100 nM and 1000 nM (sheet 'Samples'); n = 1.
Another test concerns NNT. Particulars: read-out: apparent Kd; compound concentrations:100 nM and 1000 nM (sheet 'Samples'); n = 1.
A further test relates to RIPK2. Particulars: read-out: apparent Kd; compound concentrations:100 nM and 1000 nM (sheet 'Samples'); n = 1.
The subject of the next test is STK26. Particulars: read-out: apparent Kd; compound concentrations:100 nM and 1000 nM (sheet 'Samples'); n = 1.
The mark [1] stands for this setting: compound concentrations:100 nM and 1000 nM (sheet 'Samples').

Like-named read-outs stand apart in the source and are kept apart here.

With `Cc1cc(C)c2c(n1)sc1c(N)ncnc12` [RO4241967-000], the potency estimated from few doses in the test with ADCK3 (compound concentrations: 100 nM and 1000 nM (sheet 'Samples'), CATDS: 0.164080926877189) was 987 nM; in the test with BMPR2 it was 2210 nM; in the test on CSNK1A1 it was 453 nM; with CSNK1D, 417 nM; with CSNK1E it was 864 nM; with PKN2, 2120 nM.
For the compound `COc1ccc(-c2cc3c(C)nc(N)nc3n([C@H]3CC[C@H](OCCO)CC3)c2=O)cn1` [PFE-PKIS_29], the potency estimated from few doses was 1460 nM with ADCK3 (setting [1]); 1750 nM in the test with DHCR24; 1960 nM in the test on DJA1; 453 nM in the test on ERBB3; 61.5 nM with PI4KA; 702 nM with PI4KB. The potency estimated from few doses was 999 nM in the test on PIK3C2A; 34.9 nM with PIK3C2B; 1.27 nM in the test with PIK3CA; 10.3 nM in the test on PIK3CB; 0.67 nM in the test with PIK3CD; 817 nM in the test on PRKDC.
Consider `CNC(=O)c1c(F)cccc1Nc1nc(Nc2cc3c(cc2OC)CCN3C(=O)CN(C)C)nc2[nH]ccc12` [GSK1838705], for which the potency estimated from few doses is 1340 nM with ADCK3 (setting [1]); 376 nM with CLK1; 600 nM with CLK2; 137 nM in the test with CLK4; 133 nM with FER; 1130 nM in the test with IGF1R. The results for the potency estimated from few doses in the test on INSR, with PIK3CA and in the test with PLK1 were 759 nM, 176 nM and 2350 nM, respectively.
For `CN(C)CCOc1ccc(-c2nc(-c3ccc4c(c3)CC/C4=N/O)c(-c3ccncc3)[nH]2)cc1` [SB-590885_KCGS], the potency estimated from few doses is 1150 nM in the test on ADCK3 (setting [1]); 1900 nM with AKT3; 88.6 nM in the test with BRAF; 1680 nM with NNT; 679 nM in the test on RIPK2; 2210 nM in the test on STK26.
